# Results from paper PMC7862700, “An all-to-all approach to the identification of sequence-specific readers for epigenetic DNA modifications on cytosine”.
# Experiments:
# Experiment in all cases: DAPPL (digital affinity profiling via proximity ligation, sequencing); 10 mM Tris-HCl pH 7.5, 50 mM NaCl, 1 mM DTT, 4% glycerol, room temperature, 30 min; GST-TFs on glutathione beads, 16-mer random dsDNA library, 0.1% formaldehyde crosslink after washing; high values mean tight binding
# FLI1 = target: T1, FLI1 (Homo sapiens, UniProt Q01543 1-452); conditions: protein: recombinant; tags: N-terminal GST; dsDNA, one strand shown
# T1 sequence: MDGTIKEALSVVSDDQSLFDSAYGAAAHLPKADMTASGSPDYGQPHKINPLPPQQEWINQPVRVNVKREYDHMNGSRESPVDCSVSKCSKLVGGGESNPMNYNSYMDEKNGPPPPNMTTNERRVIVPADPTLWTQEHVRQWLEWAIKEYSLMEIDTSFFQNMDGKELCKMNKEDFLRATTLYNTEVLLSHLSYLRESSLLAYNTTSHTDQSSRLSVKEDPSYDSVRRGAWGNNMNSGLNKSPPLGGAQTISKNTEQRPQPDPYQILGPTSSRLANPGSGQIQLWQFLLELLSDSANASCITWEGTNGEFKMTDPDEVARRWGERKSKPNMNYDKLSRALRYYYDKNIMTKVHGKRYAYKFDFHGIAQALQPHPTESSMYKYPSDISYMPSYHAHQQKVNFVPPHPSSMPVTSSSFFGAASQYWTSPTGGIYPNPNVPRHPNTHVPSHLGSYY
# Outline: (§1)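 The binding signal reported is, for every hexamer, its read frequency for a factor over its read frequency for the tag-only sample. Reads came from pools of yeast-expressed, GST-fused human transcription factors on glutathione beads, barcoded with DNA and mixed with that sample, which were incubated with 200 nmole of a random double-stranded 16-mer DNA library in Tris/NaCl/DTT/glycerol buffer at room temperature for 30 min. After washing, the pools were crosslinked with 0.1% formaldehyde, proximity-ligated with BsaI/T4 ligase for 1 h at 37 °C, PCR-amplified and sequenced on an Illumina NextSeq500.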
# ELK1 = target: T2, ELK1 (Homo sapiens, UniProt P19419 1-428); conditions: protein: recombinant; tags: N-terminal GST; dsDNA, one strand shown
# T2 sequence: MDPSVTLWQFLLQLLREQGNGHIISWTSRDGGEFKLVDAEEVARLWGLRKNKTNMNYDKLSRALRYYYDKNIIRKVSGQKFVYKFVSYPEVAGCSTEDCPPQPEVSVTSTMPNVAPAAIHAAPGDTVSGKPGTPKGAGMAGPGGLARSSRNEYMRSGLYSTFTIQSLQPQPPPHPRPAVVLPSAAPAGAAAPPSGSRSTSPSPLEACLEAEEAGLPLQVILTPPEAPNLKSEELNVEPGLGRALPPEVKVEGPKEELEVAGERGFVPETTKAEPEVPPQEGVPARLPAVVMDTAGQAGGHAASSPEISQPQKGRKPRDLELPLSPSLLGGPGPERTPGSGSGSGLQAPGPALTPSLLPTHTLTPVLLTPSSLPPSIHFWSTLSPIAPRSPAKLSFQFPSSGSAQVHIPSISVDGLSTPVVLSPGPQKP
# Outline: as §1
# GABPA = target: T3, GABPA (Homo sapiens, UniProt Q06546 1-454); conditions: protein: recombinant; tags: N-terminal GST; dsDNA, one strand shown
# T3 sequence: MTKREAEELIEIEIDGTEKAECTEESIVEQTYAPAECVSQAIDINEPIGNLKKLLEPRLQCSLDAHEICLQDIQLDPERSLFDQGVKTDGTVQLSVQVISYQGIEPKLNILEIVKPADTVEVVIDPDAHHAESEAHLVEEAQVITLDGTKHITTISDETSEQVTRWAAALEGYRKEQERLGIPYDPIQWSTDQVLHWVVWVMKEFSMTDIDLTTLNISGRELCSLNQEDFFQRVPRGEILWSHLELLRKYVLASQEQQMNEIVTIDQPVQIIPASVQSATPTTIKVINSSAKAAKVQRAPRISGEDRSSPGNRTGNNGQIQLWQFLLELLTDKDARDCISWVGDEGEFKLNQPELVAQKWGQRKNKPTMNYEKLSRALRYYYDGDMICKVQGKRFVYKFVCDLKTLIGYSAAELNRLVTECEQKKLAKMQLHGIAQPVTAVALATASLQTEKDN
# Outline: as §1
# ERG = target: T4, ERG (Homo sapiens, UniProt P11308 1-479); conditions: protein: recombinant; tags: N-terminal GST; dsDNA, one strand shown
# T4 sequence: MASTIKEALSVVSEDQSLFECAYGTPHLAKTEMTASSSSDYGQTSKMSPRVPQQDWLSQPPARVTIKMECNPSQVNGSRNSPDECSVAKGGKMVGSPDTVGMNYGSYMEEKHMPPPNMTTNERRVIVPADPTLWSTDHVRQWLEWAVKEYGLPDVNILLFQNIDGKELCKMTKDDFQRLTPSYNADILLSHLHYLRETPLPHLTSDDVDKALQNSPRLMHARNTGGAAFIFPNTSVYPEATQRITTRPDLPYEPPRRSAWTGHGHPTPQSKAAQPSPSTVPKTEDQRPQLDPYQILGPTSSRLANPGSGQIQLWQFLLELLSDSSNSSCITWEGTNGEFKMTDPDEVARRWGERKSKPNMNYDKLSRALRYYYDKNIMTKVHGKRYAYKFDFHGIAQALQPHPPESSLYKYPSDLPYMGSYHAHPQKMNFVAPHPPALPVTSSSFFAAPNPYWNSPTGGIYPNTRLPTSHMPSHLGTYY
# Outline: as §1
# ELF1 = ELF1 (Homo sapiens, UniProt P32519 1-619); conditions: protein: recombinant; tags: N-terminal GST; dsDNA, one strand shown
# Outline: as §1
# EHF = target: T5, EHF (Homo sapiens, UniProt Q9NZC4 1-300); conditions: protein: recombinant; tags: N-terminal GST; dsDNA, one strand shown
# T5 sequence: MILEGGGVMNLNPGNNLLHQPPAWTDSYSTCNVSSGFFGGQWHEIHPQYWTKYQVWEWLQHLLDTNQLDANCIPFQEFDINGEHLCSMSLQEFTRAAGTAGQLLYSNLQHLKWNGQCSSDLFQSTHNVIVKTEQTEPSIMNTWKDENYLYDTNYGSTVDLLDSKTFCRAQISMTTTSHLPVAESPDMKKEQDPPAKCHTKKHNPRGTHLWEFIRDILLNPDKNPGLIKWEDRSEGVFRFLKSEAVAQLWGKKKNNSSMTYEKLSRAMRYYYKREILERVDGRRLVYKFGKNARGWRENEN
# Outline: as §1
# SPI1 = SPI1 (Homo sapiens, UniProt P17947 1-270); conditions: protein: recombinant; tags: N-terminal GST; dsDNA, one strand shown
# Outline: as §1
# SPIB = SPIB (Homo sapiens, UniProt Q01892 1-262); conditions: protein: recombinant; tags: N-terminal GST; dsDNA, one strand shown
# Outline: as §1
# ELK3 = target: T6, ELK3 (Homo sapiens, UniProt P41970 1-407); conditions: protein: recombinant; tags: N-terminal GST; dsDNA, one strand shown
# T6 sequence: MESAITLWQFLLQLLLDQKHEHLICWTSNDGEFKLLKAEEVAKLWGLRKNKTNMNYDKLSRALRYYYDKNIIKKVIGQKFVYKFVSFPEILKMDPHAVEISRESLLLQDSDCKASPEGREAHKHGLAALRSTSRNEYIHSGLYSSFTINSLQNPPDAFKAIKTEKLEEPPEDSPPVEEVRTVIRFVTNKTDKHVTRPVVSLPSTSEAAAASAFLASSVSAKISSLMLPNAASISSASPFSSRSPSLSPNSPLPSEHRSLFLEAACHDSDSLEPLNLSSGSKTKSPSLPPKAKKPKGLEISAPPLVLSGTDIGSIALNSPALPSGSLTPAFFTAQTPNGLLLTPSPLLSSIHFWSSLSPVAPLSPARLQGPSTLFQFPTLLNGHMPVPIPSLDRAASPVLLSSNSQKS
# Outline: as §1
# FEV = target: T7, FEV (Homo sapiens, UniProt Q99581 1-238); conditions: protein: recombinant; tags: N-terminal GST; dsDNA, one strand shown
# T7 sequence: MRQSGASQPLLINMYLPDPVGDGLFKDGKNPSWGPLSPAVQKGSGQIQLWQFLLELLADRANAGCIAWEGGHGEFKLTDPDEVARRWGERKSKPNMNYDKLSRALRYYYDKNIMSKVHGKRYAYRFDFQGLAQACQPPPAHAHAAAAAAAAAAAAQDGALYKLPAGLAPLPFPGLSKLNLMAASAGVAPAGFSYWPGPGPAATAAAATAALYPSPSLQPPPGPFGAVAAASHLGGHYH
# Outline: as §1
# ETV5 = ETV5 (Homo sapiens, UniProt P41161 1-510); conditions: protein: recombinant; tags: N-terminal GST; dsDNA, one strand shown
# Outline: as §1
# HSF1 = HSF1 (Homo sapiens, UniProt Q00613 1-529); conditions: protein: recombinant; tags: N-terminal GST; chain copies: 3; dsDNA, one strand shown
# Outline: as §1
# SPIC = target: T8, SPIC (Homo sapiens, UniProt Q8N5J4 1-248); conditions: protein: recombinant; tags: N-terminal GST; dsDNA, one strand shown
# T8 sequence: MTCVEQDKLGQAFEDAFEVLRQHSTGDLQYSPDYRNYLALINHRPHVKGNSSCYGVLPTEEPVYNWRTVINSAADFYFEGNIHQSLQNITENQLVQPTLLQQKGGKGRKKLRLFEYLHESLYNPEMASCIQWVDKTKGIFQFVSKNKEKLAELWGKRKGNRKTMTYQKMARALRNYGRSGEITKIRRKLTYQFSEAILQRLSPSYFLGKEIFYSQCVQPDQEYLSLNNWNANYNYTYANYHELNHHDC
# Outline: as §1
# ELF4 = ELF4 (Homo sapiens, UniProt Q99607 1-663); conditions: protein: recombinant; tags: N-terminal GST; dsDNA, one strand shown
# Outline: as §1
# ELK4 = target: T9, ELK4 (Homo sapiens, UniProt P28324-2 1-405); conditions: protein: recombinant; tags: N-terminal GST; dsDNA, one strand shown
# T9 sequence: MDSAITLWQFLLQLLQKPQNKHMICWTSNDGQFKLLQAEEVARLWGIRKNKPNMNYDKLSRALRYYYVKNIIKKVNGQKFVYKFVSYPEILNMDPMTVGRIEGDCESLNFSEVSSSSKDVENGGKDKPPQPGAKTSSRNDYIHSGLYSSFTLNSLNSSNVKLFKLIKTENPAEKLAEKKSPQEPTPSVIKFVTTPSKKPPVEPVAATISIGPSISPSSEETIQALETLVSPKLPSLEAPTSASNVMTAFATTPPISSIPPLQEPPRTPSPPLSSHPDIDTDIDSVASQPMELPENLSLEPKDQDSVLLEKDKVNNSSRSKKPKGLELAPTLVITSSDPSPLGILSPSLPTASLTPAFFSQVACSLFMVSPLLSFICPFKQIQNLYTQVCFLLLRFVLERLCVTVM
# Outline: as §1
# ETV2 = target: T10, ETV2 (Homo sapiens, UniProt O00321 1-342); conditions: protein: recombinant; tags: N-terminal GST; dsDNA, one strand shown
# T10 sequence: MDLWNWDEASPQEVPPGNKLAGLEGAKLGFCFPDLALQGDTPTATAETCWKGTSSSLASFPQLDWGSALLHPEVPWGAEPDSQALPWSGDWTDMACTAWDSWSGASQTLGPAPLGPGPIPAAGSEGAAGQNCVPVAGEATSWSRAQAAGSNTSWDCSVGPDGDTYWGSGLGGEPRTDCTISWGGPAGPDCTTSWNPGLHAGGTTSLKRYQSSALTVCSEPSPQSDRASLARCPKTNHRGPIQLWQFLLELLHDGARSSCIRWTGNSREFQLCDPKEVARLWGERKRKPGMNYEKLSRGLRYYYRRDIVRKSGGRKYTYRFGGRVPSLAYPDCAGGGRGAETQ
# Outline: as §1
# ELF3 = target: T11, ELF3 (Homo sapiens, UniProt P78545 1-371); conditions: protein: recombinant; tags: N-terminal GST; dsDNA, one strand shown
# T11 sequence: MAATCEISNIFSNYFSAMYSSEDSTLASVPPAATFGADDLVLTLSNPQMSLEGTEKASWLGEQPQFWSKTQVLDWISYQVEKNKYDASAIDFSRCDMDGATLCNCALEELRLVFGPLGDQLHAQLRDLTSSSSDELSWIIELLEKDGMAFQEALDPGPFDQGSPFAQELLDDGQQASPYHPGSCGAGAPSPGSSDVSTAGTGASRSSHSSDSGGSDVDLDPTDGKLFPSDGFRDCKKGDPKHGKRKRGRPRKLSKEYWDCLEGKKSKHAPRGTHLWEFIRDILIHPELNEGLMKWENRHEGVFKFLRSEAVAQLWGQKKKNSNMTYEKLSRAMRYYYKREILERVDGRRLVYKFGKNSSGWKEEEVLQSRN
# Outline: as §1
# ETV1 = ETV1 (Homo sapiens, UniProt P50549 1-477); conditions: protein: recombinant; tags: N-terminal GST; dsDNA, one strand shown
# Outline: as §1
# SPIB, sequence (Q01892 whole entry): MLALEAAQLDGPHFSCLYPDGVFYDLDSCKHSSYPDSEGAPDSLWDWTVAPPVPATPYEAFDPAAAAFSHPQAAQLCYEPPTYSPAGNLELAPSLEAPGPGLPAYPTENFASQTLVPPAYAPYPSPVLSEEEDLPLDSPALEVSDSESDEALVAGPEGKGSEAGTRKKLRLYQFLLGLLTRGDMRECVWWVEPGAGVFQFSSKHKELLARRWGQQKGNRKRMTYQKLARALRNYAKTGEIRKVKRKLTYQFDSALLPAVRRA
# ETV1, sequence (P50549 whole entry): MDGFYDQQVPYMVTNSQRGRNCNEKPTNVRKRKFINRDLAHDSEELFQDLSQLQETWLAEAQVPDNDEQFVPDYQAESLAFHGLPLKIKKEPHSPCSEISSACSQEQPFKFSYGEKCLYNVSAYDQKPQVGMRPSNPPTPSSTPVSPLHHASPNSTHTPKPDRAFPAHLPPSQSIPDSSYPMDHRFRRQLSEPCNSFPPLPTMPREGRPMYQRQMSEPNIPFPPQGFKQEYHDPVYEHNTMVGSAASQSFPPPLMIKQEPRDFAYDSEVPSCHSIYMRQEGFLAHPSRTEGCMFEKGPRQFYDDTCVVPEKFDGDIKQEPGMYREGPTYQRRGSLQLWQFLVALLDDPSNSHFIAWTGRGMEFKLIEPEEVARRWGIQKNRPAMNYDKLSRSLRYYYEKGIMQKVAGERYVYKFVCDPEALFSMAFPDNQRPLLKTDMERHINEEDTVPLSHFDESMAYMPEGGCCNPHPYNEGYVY
# ETV5, sequence (P41161 whole entry): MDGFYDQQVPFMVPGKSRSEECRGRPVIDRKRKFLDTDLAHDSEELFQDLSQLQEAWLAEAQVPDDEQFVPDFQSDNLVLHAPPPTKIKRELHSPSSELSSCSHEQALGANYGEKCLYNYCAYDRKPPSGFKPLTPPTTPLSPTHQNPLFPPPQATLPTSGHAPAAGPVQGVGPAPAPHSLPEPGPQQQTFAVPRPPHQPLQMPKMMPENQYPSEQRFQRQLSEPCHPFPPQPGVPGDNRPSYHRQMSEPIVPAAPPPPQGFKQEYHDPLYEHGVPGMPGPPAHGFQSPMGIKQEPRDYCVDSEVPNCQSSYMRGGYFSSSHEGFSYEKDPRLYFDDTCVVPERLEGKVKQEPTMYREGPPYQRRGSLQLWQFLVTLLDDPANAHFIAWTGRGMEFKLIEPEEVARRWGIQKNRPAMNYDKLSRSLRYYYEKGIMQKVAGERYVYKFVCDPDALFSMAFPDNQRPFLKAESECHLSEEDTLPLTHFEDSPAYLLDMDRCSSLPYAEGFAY
# ELF1, sequence (P32519 whole entry): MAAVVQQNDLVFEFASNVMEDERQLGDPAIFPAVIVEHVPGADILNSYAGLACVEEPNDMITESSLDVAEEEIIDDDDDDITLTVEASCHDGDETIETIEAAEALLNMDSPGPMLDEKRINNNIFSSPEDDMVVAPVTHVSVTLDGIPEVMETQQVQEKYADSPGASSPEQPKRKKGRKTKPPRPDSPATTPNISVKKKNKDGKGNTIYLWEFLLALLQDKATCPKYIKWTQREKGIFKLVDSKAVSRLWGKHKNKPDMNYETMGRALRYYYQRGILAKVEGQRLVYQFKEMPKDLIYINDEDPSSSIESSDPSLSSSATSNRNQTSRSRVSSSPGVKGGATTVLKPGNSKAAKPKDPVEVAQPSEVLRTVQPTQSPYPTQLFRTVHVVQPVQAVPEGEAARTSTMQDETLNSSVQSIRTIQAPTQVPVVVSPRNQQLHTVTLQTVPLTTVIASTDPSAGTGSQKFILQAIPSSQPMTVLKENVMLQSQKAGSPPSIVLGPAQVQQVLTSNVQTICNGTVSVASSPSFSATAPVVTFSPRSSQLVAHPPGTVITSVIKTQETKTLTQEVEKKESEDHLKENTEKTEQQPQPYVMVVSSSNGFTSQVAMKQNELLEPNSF
# HSF1, sequence (Q00613 whole entry): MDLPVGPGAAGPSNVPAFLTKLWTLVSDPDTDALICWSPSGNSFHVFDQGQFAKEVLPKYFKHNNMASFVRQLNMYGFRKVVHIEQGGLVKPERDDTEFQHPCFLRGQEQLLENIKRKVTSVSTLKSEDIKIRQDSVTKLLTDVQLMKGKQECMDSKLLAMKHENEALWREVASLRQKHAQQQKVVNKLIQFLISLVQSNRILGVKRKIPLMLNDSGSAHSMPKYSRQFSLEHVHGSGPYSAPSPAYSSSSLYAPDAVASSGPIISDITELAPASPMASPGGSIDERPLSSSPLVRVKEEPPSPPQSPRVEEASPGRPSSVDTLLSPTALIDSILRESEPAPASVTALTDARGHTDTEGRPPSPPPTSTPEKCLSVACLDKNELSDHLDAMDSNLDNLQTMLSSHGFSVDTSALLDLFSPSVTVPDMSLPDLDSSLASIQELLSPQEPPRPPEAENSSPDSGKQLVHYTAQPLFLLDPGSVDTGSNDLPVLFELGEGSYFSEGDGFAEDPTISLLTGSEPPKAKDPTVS
# ELF4, sequence (Q99607 whole entry): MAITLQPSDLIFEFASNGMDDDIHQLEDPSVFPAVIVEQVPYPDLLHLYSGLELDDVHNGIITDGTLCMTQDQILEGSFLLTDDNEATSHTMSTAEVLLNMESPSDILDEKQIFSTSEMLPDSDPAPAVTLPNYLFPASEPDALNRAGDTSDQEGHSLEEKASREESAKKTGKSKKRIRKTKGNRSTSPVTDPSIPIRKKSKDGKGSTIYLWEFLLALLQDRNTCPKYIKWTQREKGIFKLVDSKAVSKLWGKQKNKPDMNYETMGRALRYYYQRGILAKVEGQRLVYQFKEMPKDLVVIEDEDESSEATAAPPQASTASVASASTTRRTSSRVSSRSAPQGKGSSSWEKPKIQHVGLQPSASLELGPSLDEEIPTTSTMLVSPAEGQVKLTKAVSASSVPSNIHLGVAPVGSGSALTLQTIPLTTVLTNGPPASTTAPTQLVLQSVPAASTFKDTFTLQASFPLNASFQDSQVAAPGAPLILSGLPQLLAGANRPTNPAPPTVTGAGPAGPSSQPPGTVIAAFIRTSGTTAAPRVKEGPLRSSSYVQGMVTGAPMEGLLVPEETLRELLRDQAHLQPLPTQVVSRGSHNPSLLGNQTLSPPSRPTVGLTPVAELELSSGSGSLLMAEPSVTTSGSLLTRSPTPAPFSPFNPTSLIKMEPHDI
sequence,measurement,setting,value
AACACG,binding signal,FLI1,"1.26 fold enrichment (6-mer frequency, TF over GST control)"
same,binding signal,ELK1,"1.23 fold enrichment (6-mer frequency, TF over GST control)"
same,binding signal,GABPA,"1.1 fold enrichment (6-mer frequency, TF over GST control)"
same,binding signal,ERG,"1.22 fold enrichment (6-mer frequency, TF over GST control)"
same,binding signal,ELF1,"1.18 fold enrichment (6-mer frequency, TF over GST control)"
same,binding signal,EHF,"1.14 fold enrichment (6-mer frequency, TF over GST control)"
same,binding signal,SPI1,"1.17 fold enrichment (6-mer frequency, TF over GST control)"
same,binding signal,SPIB,"1.13 fold enrichment (6-mer frequency, TF over GST control)"
same,binding signal,ELK3,"1.16 fold enrichment (6-mer frequency, TF over GST control)"
same,binding signal,FEV,"1.19 fold enrichment (6-mer frequency, TF over GST control)"
same,binding signal,ETV5,"1.25 fold enrichment (6-mer frequency, TF over GST control)"
same,binding signal,HSF1,"1.02 fold enrichment (6-mer frequency, TF over GST control)"
same,binding signal,SPIC,"1.33 fold enrichment (6-mer frequency, TF over GST control)"
same,binding signal,ELF4,"1.24 fold enrichment (6-mer frequency, TF over GST control)"
same,binding signal,ELK4,"1.22 fold enrichment (6-mer frequency, TF over GST control)"
same,binding signal,ETV2,"1.07 fold enrichment (6-mer frequency, TF over GST control)"
same,binding signal,ELF3,"1.19 fold enrichment (6-mer frequency, TF over GST control)"
same,binding signal,ETV1,"1.24 fold enrichment (6-mer frequency, TF over GST control)"
